Assay outcomes from PubChem.
PAX8 reporter – PAX8 transcriptional activity inhibition | RMG-I TPO-luciferase reporter, SteadyGlo, 24 h | inhibition, % at 12.6 µM | 1.2% of 360,000 active;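 active = mean replicate inhibition at least 60% with every replicate also reaching 60%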;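 note: luciferase light reporting Pax8 driven TPO promoter activity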
TWEAK-Fn14 inh – TWEAK-Fn14 signaling inhibition | TWEAK-stimulated Fn14 reporter cells, luciferase luminescence, 8 h | inhibition, % at 10 µM | 2% of 360,000 active; in the data active = inhibition above about 50%
LGR2 antag – blocks bursicon-induced cAMP signaling via Drosophila LGR2. inhibition, % at 9.99 µM. 0.35% of 380,000 active. HEK293 LGR2, CRE-luciferase, bursicon-stimulated, 4 h;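 active = drop in luminescence signal, shown as inhibition above about 50% in the replicate tests, limit read from the data, passing the limit was not always enough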;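 note: agonist challenge used bursicon conditioned medium at about half maximal strength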
EWS-Fli block – EWS/Fli transcriptional activity inhibition | inhibition, % at 12.6 µM | 0.67% of 350,000 active | A673 NR0B1-luciferase reporter, viability-normalised;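 active = mean inhibition of at least 50% after viability correction, with every replicate also passing that limit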;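 note: firefly luciferase signal divided by Alamar Blue viability fluorescence both relative to DMSO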
EBV LMP1 NFkB – inhibitors of Epstein-Barr LMP1-induced NF-kappaB reporter. LMP1-induced NF-kappaB luciferase reporter cells, luminescence. inhibition, % at 12.5 µM. 0.69% of 350,000 active. AID 504558; in the data active = inhibition above about 41%
TROY signal inh – inhibitors of TROY-dependent NF-kB signaling | Q293 LMP1-TROYcd NF-kB luciferase reporter, 4 h | 0.98% of 360,000 active | inhibition, % at 10 µM | AID 1347056;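 active = compounds whose plate-normalised and pattern-corrected inhibition of the luciferase reporter signal at the single screening dose is 50% or more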
A number is an active result; . = inactive; ? = inconclusive; / = no result given. Only some compounds are listed: those with a hit (about 3.2% of all), similar ones and a draw of the others.

SMILES	PAX8 reporter	TWEAK-Fn14 inh	LGR2 antag	EWS-Fli block	EBV LMP1 NFkB	TROY signal inh
O=C(C[C@@H]1CC[C@@H]2[C@H](COC[C@H](O)CN2Cc2ccc(Oc3ccccc3)cc2)O1)N1CCN(c2ccccc2)CC1	62	/	.	.	/	/
COc1ccc(-c2nn(-c3ccccc3)cc2/C=N/NC(=O)c2cccc(S(=O)(=O)Nc3ccccc3Cl)c2)cc1	.	56	.	.	.	.
CCCC#Cc1ccc2c(c1)O[C@@H](CN(C)S(=O)(=O)c1cccc(OC)c1)[C@@H](C)CN([C@@H](C)CO)S2(=O)=O	66	/	.	.	/	/
COc1ccccc1CNC(=O)c1oc2ccc(S(=O)(=O)N3CCCC3)cc2c1C	/	.	/	/	.	.
FC(F)(F)c1nnc2c(Sc3ccc(Cl)cc3)nc3ccccc3n12	88	61	/	/	.	.
C#CCOCCOCCOCCNc1nc(N2CCN(C(=O)CCCCCCCCCCNC(=O)[C@H](CCCCN)n3cc(C)nn3)CC2)nc(N2CCN(C(=O)CCCCCCCCCCNC(=O)[C@@H]([C@H](C)CC)n3cc(CCCCCN)nn3)CC2)n1	/	.	/	/	.	.
CC(=O)c1c(C)[nH]c(C(=O)OCC(=O)Nc2cccc(S(=O)(=O)N3CCCC3)c2)c1C	.	65	.	/	.	.
CCC(=O)Nc1ccc(C(=O)Cn2ncc(Cl)c(Cl)c2=O)cc1	78	76	.	.	.	.
Cc1noc(C)c1NC(=O)Nc1cccc2c1O[C@H](CN(C)C(=O)Nc1ccc(F)cc1)[C@H](C)CN([C@@H](C)CO)C2=O	/	/	.	.	/	/
O=C(O)Cc1cn(-c2ccccc2)nc1-c1ccccc1	.	.	.	.	.	.
Cc1ccc2nc(-c3ccc(NC(=O)C4CCCO4)cc3)[nH]c2c1 (stereo not drawn)	/	70	60	/	.	.
CC1(C)CC(=O)C2=C(C1)OC1=C(C(=O)CC(C)(C)C1)C2c1ccc(O)c([N+](=O)[O-])c1	.	.	.	.	.	.
COC(=O)c1cc(C(=O)c2cc(Cl)ccc2O)coc1=N	.	70	.	.	.	.
CCCOc1ccc(C(=O)Nc2ccc(NC(=O)c3cccs3)cc2)cc1	.	.	.	.	.	.
O=C(O)/C=C/c1cnc2ccccc2n1	.	.	.	.	.	63.7
O=C(Nc1ccc2c(c1)OCO2)N[C@H]1CC[C@H](CCNC(=O)C2CCOCC2)O[C@H]1CO	/	/	.	.	/	/
CO[C@H]1CN(C)C(=O)c2cc(NC(=O)Nc3ccccc3)ccc2OC[C@@H](C)N(C(=O)Nc2c(C)noc2C)C[C@H]1C	.	/	.	.	/	/
CC(C)(C)C(=O)N1CCc2cc(-c3csc(N)n3)ccc21	/	67	/	/	.	.
CC(=O)Nc1cccc(NC(=S)Nc2cccc3ccccc23)c1	.	.	.	/	.	.
COc1ccccc1CN1C[C@H](C)[C@H](OC)CN(C)C(=O)c2cc(NC(C)=O)ccc2OC[C@H]1C	.	/	.	.	/	/
Cc1cc(C)c2nc(NC(=O)c3ccc(OCC4CCCO4)cc3)sc2c1 (stereo not drawn)	.	53	.	.	.	.
O=C(C[C@@H]1CC[C@H]2[C@@H](COC[C@@H](O)CN2Cc2cccc(F)c2)O1)NCC1CCCCC1	107	/	.	.	/	/
COc1ccc(-c2nnn(Cc3ccccc3F)n2)cc1	/	.	.	/	.	.
O=C1N[C@@H](c2ccccc2)COC(=O)[C@@H](Cc2ccc(F)cc2)CC/C=C/C[C@H]1CC(=O)N(CCO)Cc1ccccc1	.	.	.	.	.	.
CC(C)N(C[C@H]1[C@@H](c2ccccc2)[C@@H](CO)N1CC1CC1)C(=O)C1CCC1	/	/	.	/	/	/
SMILES	PAX8 reporter	TWEAK-Fn14 inh	LGR2 antag	EWS-Fli block	EBV LMP1 NFkB	TROY signal inh
CN(C)CCCN(C(=O)CCS(=O)(=O)c1ccccc1)c1nc2cc3c(cc2s1)OCO3	?	69	.	/	.	56
CC(C)(C)OC(=O)NCc1ccc(NC(=O)c2nc[nH]c2C(=O)NCCCCNC(=O)c2[nH]cnc2C(=O)Nc2ccc(CNC(=O)OC(C)(C)C)cc2)cc1	/	.	/	/	.	.
CCN(CC)C(=O)C1CCCN(c2ccc([N+](=O)[O-])cc2[N+](=O)[O-])C1 (stereo not drawn)	.	.	.	.	52	.
C[C@@H]1CN([C@H](C)CO)C(=O)c2cccc(NS(=O)(=O)c3ccc(Cl)cc3)c2O[C@H]1CN(C)Cc1ccc(C(=O)Nc2ccccc2N)cc1	.	/	.	.	/	/
O=c1oc2ccccc2c(O)c1/C=N/c1ccccn1	/	.	/	/	50	.
Cc1cccnc1NC(=O)c1ccc(OCC2CCCO2)cc1 (stereo not drawn)	.	.	.	.	.	.
Oc1ccc(O)c(-c2cnns2)c1	.	57	.	/	.	.
CCSc1nsc(NC(=O)Nc2cccc(F)c2)n1	90.4	55.4	.	.	.	.
COc1ccccc1-c1ccc(C2[C@@H]3CN(S(=O)(=O)c4ccc(C)cc4)C[C@H]2N3)cc1 (stereo partly drawn)	.	/	.	.	/	/
CN(C)CC(=O)Nc1ccc2c(c1)[C@H]1C[C@H](CC(=O)NCc3ccc(Cl)cc3)O[C@@H](CO)[C@H]1O2	/	/	.	.	/	/
O=C(CCl)c1ccc2c(c1)CCN2C(=O)C1CCCCC1	.	.	.	.	.	53
C[C@@H]1CN([C@H](C)CO)C(=O)Cc2cc(NC(=O)C3CC3)ccc2O[C@H]1CN(C)S(=O)(=O)c1cn(C)cn1	.	/	.	.	/	/
COc1cc(C2NC(=O)NC(C)=C2C(=O)OC2CCCC(C)C2)cc(Br)c1O (stereo not drawn)	.	.	/	.	49	.
CCC(=O)Nc1ccc2c(c1)OC[C@H](C)N(CCc1ccccc1)C[C@H](C)[C@H](OC)CN(C)C2=O	.	/	.	.	/	/
COCC(=O)N(C)C[C@@H]1Oc2ncc(C#CCC3CCCC3)cc2C(=O)N([C@H](C)CO)C[C@H]1C	/	/	.	.	/	/
O=C(C[C@H]1CC[C@@H](NC(=O)c2ccc3c(c2)OCO3)[C@H](CO)O1)NC1Cc2ccccc2C1	.	/	.	.	/	/
O=C(N/N=C/c1ccc2c(c1)OCO2)c1cccnc1	.	.	.	.	.	.
CCOC(=O)N=Nc1c2ccccc2c2nc3no[nH]c3nc12	87	90	101	54	86	66
Cc1noc(C)c1NC(=O)Nc1ccc2c(c1)CC(=O)N([C@@H](C)CO)C[C@H](C)[C@H](CN(C)Cc1ccc(Oc3ccccc3)cc1)O2	.	/	.	.	/	/
O=C(c1ccccc1)N1Cc2ccccc2C[C@]2(N=C(c3ccc(OCCCO)cc3)O[C@@H]2c2ccccc2)C1=O	68.1	/	/	.	/	/
COc1ccc(C)cc1S(=O)(=O)N1CCN(C(=O)c2ncoc2-c2ccc(F)cc2)CC1	.	.	.	.	.	.
